Bioassay records: PubChem, several laboratories
An excerpt weighted towards active compounds, which were near 4.6% of everything screened.
KKLEB tox: reduces viability of KKLEB cystic fibrosis airway cells | KKLEB CF airway cells viability, ATPlite luminescence, overnight; active compounds read low; cells stimulated with P. aeruginosa culture filtrate | activity change (cytotoxicity), % at 5 µM | 360,000 tested, 0.36% active | AID 602141;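 active = corrected activity change at or below -50% at 5 µM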
Mdm2-MdmX inh: human Mdm2/MdmX binding inhibition. SaOS-2 split-luciferase Mdm2/MdmX complementation, luminescence. 330,000 tested, 3% active. inhibition, % at 8 µM. AID 485346. O15151+Q00987;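 active = inhibition of at least 50% at 8 µM in the primary screen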
Target sequence (O15151 whole entry, looked up): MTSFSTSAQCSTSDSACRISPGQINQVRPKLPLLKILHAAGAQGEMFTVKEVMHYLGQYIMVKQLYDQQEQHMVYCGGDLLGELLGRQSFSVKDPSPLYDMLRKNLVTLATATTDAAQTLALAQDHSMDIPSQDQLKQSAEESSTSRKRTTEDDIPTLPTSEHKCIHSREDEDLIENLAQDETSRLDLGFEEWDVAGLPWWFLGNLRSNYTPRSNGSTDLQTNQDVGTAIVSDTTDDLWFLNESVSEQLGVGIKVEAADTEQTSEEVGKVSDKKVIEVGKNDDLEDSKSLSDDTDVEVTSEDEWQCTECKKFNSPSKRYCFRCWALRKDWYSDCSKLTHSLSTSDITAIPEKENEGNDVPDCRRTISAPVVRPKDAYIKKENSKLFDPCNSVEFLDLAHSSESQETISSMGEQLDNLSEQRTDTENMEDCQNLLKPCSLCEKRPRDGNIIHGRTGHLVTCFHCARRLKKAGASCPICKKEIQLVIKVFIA
Target sequence (Q00987 whole entry, looked up): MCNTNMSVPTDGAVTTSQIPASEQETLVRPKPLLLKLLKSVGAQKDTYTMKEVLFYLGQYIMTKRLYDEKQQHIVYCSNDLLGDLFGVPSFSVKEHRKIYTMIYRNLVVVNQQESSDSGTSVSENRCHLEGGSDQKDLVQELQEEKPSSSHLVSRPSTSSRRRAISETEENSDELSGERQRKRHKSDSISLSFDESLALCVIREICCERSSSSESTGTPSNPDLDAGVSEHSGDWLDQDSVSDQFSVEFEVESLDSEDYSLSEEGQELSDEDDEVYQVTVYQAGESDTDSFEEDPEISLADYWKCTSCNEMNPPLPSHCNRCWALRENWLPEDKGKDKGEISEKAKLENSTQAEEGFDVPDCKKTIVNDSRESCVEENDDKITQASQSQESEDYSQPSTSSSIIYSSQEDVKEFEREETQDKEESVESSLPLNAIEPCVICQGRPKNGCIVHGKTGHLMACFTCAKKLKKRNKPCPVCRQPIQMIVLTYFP
ABHD5 PLIN5 PPI: blocks binding of human ABHD5 to perilipin-5 | Q00G26+Q8WTS1 | Split G. princeps luciferase complementation, luminescence, 4 h | inhibition, % at 4 µM | 360,000 tested, 0.78% active;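 active = inhibition above the mean inhibition across every tested compound plus 3 SD, cut at about 22% in these data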;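 note: 0% = DMSO only wells and the 100% control is not disclosed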
HIF-2a block: inhibitors of HIF-2a | 786-0 RCC cells HIF-2a reporter, luciferase luminescence, overnight | inhibition, % at 18.8 µM | 360,000 tested, 0.72% active;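 active = inhibition of the luminescence signal of 40% or more relative to plate controls, in a single-dose primary screen at 18.75 µM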
Peg3 promoter: Peg3 promoter activity inhibition; HeLa PEG-Prom luciferase reporter, luminescence, overnight; inhibition, % at 20 µM; 360,000 tested, 1.7% active;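 active = inhibition of at least 50% at 20 µM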
CF NFkB inh: blocks PAF-induced NF-kB reporter in cystic fibrosis cells | KKLEB NF-kB-GFP reporter, GFP fluorescence overnight | 360,000 tested, 0.86% active | inhibition, % at 5 µM;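 active = at least 50% inhibition at 5 µM, scaled per plate between neutral and stimulator controls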;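 note: PAF is a Pseudomonas aeruginosa culture filtrate used as stimulus; plate controls were PAF-stimulated DMSO wells for no effect and unstimulated DMSO wells for full effect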
Mdm2 MdmX conf: confirmation of human Mdm2/MdmX interaction inhibitors. Mdm2-MdmX binding, luminescent assay. AID 489028. 10,000 tested, 55% active. inhibition, % at 8 µM. shares compounds with Mdm2-MdmX inh; in the data active = inhibition above about 40%
Full FLuc ctr: full-length luciferase inhibition in Mdm2/MdmX counter-screen; shares compounds with Mdm2-MdmX inh; SaOS-2 full-length luciferase counterscreen, luminescence; inhibition, % at 8 µM; 6,200 tested, 77% active;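 active = mean inhibition at 8 µM reaching about 37%, which flags the compound as non-specific, limit read from the data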;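 note: p53-null SaOS-2 cells with luciferase driven by a doxycycline-inducible promoter; compound on cells about two nights before reading with doxycycline added after day one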
Starred values were filed as active, the others as inactive.

What do the screens show for `CCC(=O)N1CCCC(C)(C(=O)Nc2ccc(OC(F)F)cc2)C1` (configuration not stated)?
KKLEB tox: 1.8; ABHD5 PLIN5 PPI: -11.9; HIF-2a block: 17.9; Peg3 promoter: 1.3; CF NFkB inh: -18.0

What do the screens show for `CCn1c(SCC(=O)N/N=C/c2ccc(OC)c(OC)c2)nc2ccccc21`?
KKLEB tox: -12.8; Mdm2-MdmX inh: 5.7; ABHD5 PLIN5 PPI: -6.2; HIF-2a block: -5.4; Peg3 promoter: -4.3; CF NFkB inh: 11.6

Results for CCc1nc2c(OCc3ccc(F)c(F)c3)cccn2c1N(C)C(=O)C1CC1 ?
KKLEB tox: 10.7; ABHD5 PLIN5 PPI: -6.3; HIF-2a block: 13.3; Peg3 promoter: 10.9; CF NFkB inh: -9.8

How did CCC(C(=O)NC(C)(C)C)n1c(C(c2ccccc2)c2ccccc2)nc2ccccc21 (configuration not stated) do in these assays?
ABHD5 PLIN5 PPI: -4.4; HIF-2a block: -2.0

Results for CC[C@H](C)/C=C/C1=CC2=C(Cl)C(=O)[C@@]3(C)OC(=O)C(C(=O)[C@H](C)[C@@H](C)O)=C3C2=CO1 ?
KKLEB tox: 14.9; Mdm2-MdmX inh: 10.6; ABHD5 PLIN5 PPI: 9.1; HIF-2a block: -3.1; Peg3 promoter: -14.3; CF NFkB inh: -11.9

What do the screens show for `C=CCCC(=O)N1CCCC(Cc2cccc(Cl)c2)(C(=O)OCC)C1` (configuration not stated)?
KKLEB tox: -6.4; Mdm2-MdmX inh: 6.6; ABHD5 PLIN5 PPI: -4.6; HIF-2a block: -34.9; Peg3 promoter: -20.6; CF NFkB inh: 6.0

How did CC(Oc1ccc(F)cc1)C(=O)Nc1nc(-c2ccccn2)cs1 (configuration not stated) do in these assays?
KKLEB tox: 11.5; Mdm2-MdmX inh: 76.8*; ABHD5 PLIN5 PPI: -7.2; HIF-2a block: 10.8; Peg3 promoter: 55.4*; CF NFkB inh: 2.9; Mdm2 MdmX conf: 83.8*; Full FLuc ctr: 35.6

Results for CCc1ccc(-n2c(SCC(=O)c3ccc4c(c3)NC(=O)CO4)nc3ccccc3c2=O)cc1 ?
KKLEB tox: -3.9; Mdm2-MdmX inh: 64.1*; ABHD5 PLIN5 PPI: -2.2; HIF-2a block: 9.5; Peg3 promoter: 10.7; CF NFkB inh: -7.8; Mdm2 MdmX conf: -4.2

Results for Cc1ccc(S(=O)(=O)NC[C@H]2O[C@@H](n3ccc(N)nc3=O)[C@H](O)[C@@H]2O)s1 ?
KKLEB tox: -2.5; ABHD5 PLIN5 PPI: 0.9; HIF-2a block: 8.3; Peg3 promoter: 12.8; CF NFkB inh: 21.0

How did Cc1cc(-c2ccc(C(C)C)c(S(=O)(=O)N3CCN(c4ccccn4)CC3)c2)on1 do in these assays?
KKLEB tox: -11.9; Mdm2-MdmX inh: 62.6*; ABHD5 PLIN5 PPI: 1.4; HIF-2a block: 10.9; Peg3 promoter: 31.9; CF NFkB inh: 10.9; Mdm2 MdmX conf: 61.5*; Full FLuc ctr: 51.5*

How did Cn1c(=O)c2c(nc(NCc3ccco3)n2C/C=C/c2ccccc2)n(C)c1=O do in these assays?
KKLEB tox: 0.7; Mdm2-MdmX inh: 50.9*; ABHD5 PLIN5 PPI: -1.5; HIF-2a block: 20.5; Peg3 promoter: 29.2; CF NFkB inh: 14.6; Mdm2 MdmX conf: 21.9

What do the screens show for `COc1ccc2c(c1)[nH]c(=O)c1sc3ccccc3c12`?
KKLEB tox: 5.2; Mdm2-MdmX inh: 60.3*; ABHD5 PLIN5 PPI: 10.0; HIF-2a block: -7.9; Peg3 promoter: 12.3; CF NFkB inh: -16.2; Mdm2 MdmX conf: 18.6

How did COc1ccc(-c2ccc3c(c2)S(=O)(=O)c2cccc(C(=O)NC4CC4)c2C3=O)cc1OC do in these assays?
KKLEB tox: 4.3; Mdm2-MdmX inh: 72.3*; ABHD5 PLIN5 PPI: -10.1; HIF-2a block: 1.8; Peg3 promoter: 4.9; CF NFkB inh: -12.1; Mdm2 MdmX conf: 51.6*; Full FLuc ctr: 46.0*

What do the screens show for `Cc1ccccc1CN1[C@@H](Cc2ccccc2)COCCS1(=O)=O`?
KKLEB tox: -11.1; Mdm2-MdmX inh: -9.0; ABHD5 PLIN5 PPI: -1.4; HIF-2a block: 15.6; Peg3 promoter: -1.2; CF NFkB inh: 20.4

How did Cc1ccc(CNC(=O)c2ccc(F)c(S(=O)(=O)N3CCOCC3)c2)cc1 do in these assays?
KKLEB tox: -10.2; Mdm2-MdmX inh: 16.9; ABHD5 PLIN5 PPI: -0.1; HIF-2a block: 7.3; Peg3 promoter: -1.3; CF NFkB inh: 4.0

What do the screens show for `CCOC(=O)c1cc2c(=O)n3cccc(C)c3nc2n(CC(C)C)c1=NC(=O)c1ccco1`?
KKLEB tox: -9.6; Mdm2-MdmX inh: 29.6; ABHD5 PLIN5 PPI: -23.6; HIF-2a block: 9.0; Peg3 promoter: 1.7; CF NFkB inh: -24.0

Results for COc1ccc2[nH]c3c(C)c4ccncc4c(C)c3c2c1 ?
KKLEB tox: -40.0; Mdm2-MdmX inh: 100.3*; ABHD5 PLIN5 PPI: 3.5; HIF-2a block: 14.9; Peg3 promoter: 106.5*; CF NFkB inh: 78.3*; Mdm2 MdmX conf: 92.2*; Full FLuc ctr: 7.3

Results for COc1cc(-c2nc(C(=O)NC3CCN(Cc4ccccc4)CC3)cc3c2[nH]c2ccccc23)cc(OC)c1OC ?
KKLEB tox: -9.7; Mdm2-MdmX inh: 79.1*; ABHD5 PLIN5 PPI: 1.1; HIF-2a block: 3.7; Peg3 promoter: 39.4; CF NFkB inh: 34.0; Mdm2 MdmX conf: 55.7*; Full FLuc ctr: 50.1*

What do the screens show for `CCN(CC(=O)Nc1ccc(NC(C)=O)cc1)C(=O)CN1C(=O)NC(C)(c2ccc3ccccc3c2)C1=O` (configuration not stated)?
KKLEB tox: -7.7; ABHD5 PLIN5 PPI: 1.6; HIF-2a block: 2.6; Peg3 promoter: 3.8; CF NFkB inh: 6.4

How did O=C(CN1C(=O)NC2(CCOc3ccccc32)C1=O)NCCc1ccccc1 (configuration not stated) do in these assays?
KKLEB tox: -4.2; Mdm2-MdmX inh: 30.7; ABHD5 PLIN5 PPI: 2.1; HIF-2a block: -1.8; Peg3 promoter: -8.5; CF NFkB inh: -2.7

How did Oc1cc(-c2cccnc2)cc2cccnc12 do in these assays?
KKLEB tox: -23.6; Mdm2-MdmX inh: 76.3*; ABHD5 PLIN5 PPI: 1.3; HIF-2a block: 2.1; Peg3 promoter: -1.2; CF NFkB inh: -5.8; Mdm2 MdmX conf: 49.6*; Full FLuc ctr: 14.2

Results for CCCCC(=O)NC(c1ccc(C(C)C)cc1)c1ccc2cccnc2c1O (configuration not stated) ?
KKLEB tox: -15.3; Mdm2-MdmX inh: 77.9*; ABHD5 PLIN5 PPI: 12.6; HIF-2a block: 12.6; Peg3 promoter: 52.5*; CF NFkB inh: -7.7; Mdm2 MdmX conf: 87.9*; Full FLuc ctr: 19.4

What do the screens show for `C[C@H](NC(=O)C[C@@H]1CC[C@H]2[C@@H](COC[C@H](O)CN2Cc2ccc(C(F)(F)F)cc2)O1)c1ccccc1`?
ABHD5 PLIN5 PPI: -5.5; HIF-2a block: 4.6

What do the screens show for `CC(=O)Nc1ccc(S(=O)(=O)NC2=NCN(c3ccc([N+](=O)[O-])cc3)CN2)cc1`?
KKLEB tox: -9.3; Mdm2-MdmX inh: 62.6*; ABHD5 PLIN5 PPI: 0.6; HIF-2a block: 4.3; Peg3 promoter: 6.2; CF NFkB inh: -7.7; Mdm2 MdmX conf: 14.6
